Measurements from PubChem BioAssay AID463173 (ICCB-Longwood Screening Facility, Harvard Medical School, 2010).
Among all 52,000 compounds or so, about 4,300 (8.3%) were called active. The sample holds actives, similar compounds and a random draw of the others, so the mix is not that of the screen. Unmarked numbers belong to inactive results. Cut-off read from the data, not from the text of the source: active = survival mostly below about 52% (no sharp cut-off); inactive = mostly above about 56%.

Each molecule was assayed on DeltatarO mutant (assay: S. aureus survival, RN4220 and DeltatarO strains – OD600, teichoic acid synthesis inhibitors, primary screen (AID 463173)). Settings: S. aureus RN4220 wild type/DeltatarO growth, OD600, 18 h, hits give low values, screened at 18.75 µg/mL (by protocol).
Molecule `Cc1ccc(CNC(=O)CCC(=O)N2CCSc3ccccc32)cc1` has a survival of 113%.
With `Cc1nc(Nc2ccc(Cl)cc2)cc(-c2ccccc2)n1` the survival was -4% (active).
For `CCC(C(=O)NCCC(C)C)N(C(=O)Cn1nnc(-c2ccc(C)cc2)n1)c1cccc(O)c1` (stereo not drawn), the survival was 37% (active).
Molecule `CCc1ccc(NCc2cc3ccc(OC)cc3n(CC(=O)Nc3ccccc3C)c2=O)cc1` has a survival of 83%.
With `O=C(NC1CCCCC1)C(c1ccco1)N(Cc1ccccc1)C(=O)Cn1nnc2ccccc21` (stereo not drawn) the survival was 69%.
`Cc1ccc(NC(=O)c2nc(S(C)(=O)=O)ncc2N(Cc2ccco2)Cc2ccco2)cc1C` was tested, and the survival was 50%.
For `Cn1cnc(S(=O)(=O)N2CCC(C(=O)Nc3ccc(OC(F)(F)F)cc3)CC2)c1`, the survival was 92%.
With `Cc1cc(S(=O)(=O)N2CCN(Cc3noc(CCC(=O)N4CCCCC4)n3)CC2)ccc1F` the survival was 89%.
Work on `COc1ccc(OCC2CNC(=O)O2)cc1` (stereo not drawn) yielded a survival of 61%.
For `CC(C)(C)C(=O)Nc1ccc2nc(SCCOc3ccccc3Cl)sc2c1`, the survival was 89%.
In the case of `COc1ccc(S(=O)(=O)N(C(=O)c2ccncc2)c2ccc3oc(C)c(C(C)=O)c3c2)cc1`, the survival is reported as 152%.
`O=C(c1ccc(-n2cnnn2)cc1)N(C1CCCCC1)C1CCCCC1` gave a survival of 93%.
`CCOc1ccc(C(=O)c2cn(CC(=O)Nc3ccc(F)c(F)c3)c3cc4c(cc3c2=O)OCCO4)cc1` showed a survival of 130%.
`Cc1cc(C)cc(NC(=O)Cn2c(C(F)(F)F)nc3ccccc32)c1` was tested, and the survival was 67% (active).
For `CCCCNC(=O)CCC(=O)NNc1nc2ccccc2c2nc(-c3ccccc3)nn12`, the survival was 78%.
In the case of `CCOC(=O)c1c(CN(C)C)oc2ccc(O)cc12`, the survival is reported as 88%.
For `Cc1cccc(-c2nc(CSCC(=O)N3CCN(c4cccc(C)c4C)CC3)c(C)o2)c1`, the survival was 8% (active).
Work on `Nc1ccc2nc(-c3ccc(O)cc3)sc2c1` yielded a survival of 120%.
Molecule `CCOC(=O)CN1N=NC2C(=O)N(c3ccccc3)C(=O)C21` (stereo not drawn) has a survival of 92%.
`Cc1ccc(-n2nnnc2SCC(=O)NCCc2ccccc2)cc1C` was tested, and the survival was 42% (active).
Molecule `CCC(C)(C)n1nnnc1C(C(C)C)N(Cc1cccnc1)Cc1ccco1` (stereo not drawn) has a survival of 78%.
`CCc1ccccc1N(C)C(=O)c1cc2c(=O)oc3ccccc3c2s1` showed a survival of 42%.
Molecule `CCOc1ccc(C2c3c(-c4ccccc4O)n[nH]c3C(=O)N2Cc2cccnc2)cc1OC` (stereo not drawn) has a survival of 90%.
In the case of `O=C(COc1ccc(Br)cc1)N/N=C1\SCC(=O)N1c1ccc(F)cc1`, the survival is reported as 95%.
`N#Cc1ccc(C(=O)N2CCN(c3nc4ccc(F)cc4s3)CC2)cc1` showed a survival of 72%.
Work on `COc1cccc(C(=O)Nc2nc3ccc(S(=O)(=O)N4CCCC4)cc3s2)c1` yielded a survival of 79%.
`CC(=O)NC1(c2ccccc2)CCN(Cc2nnnn2C(C)(C)C)CC1` showed a survival of 91%.
In the case of `COc1ccc(CN2CCN(Cc3cc(=O)oc4cc(C)ccc34)CC2)c(OC)c1OC`, the survival is reported as 101%.
Molecule `COc1ccccc1CNC(=O)CCC(=O)N1CC(C)Sc2ccccc21` (stereo not drawn) has a survival of 111%.
For `CC(=O)Nc1nonc1-c1nnc(SCC(=O)Nc2cccc(C)c2C)n1-c1ccccc1`, the survival was 61%.
With `CCN1C2OC(C3OC4C(O3)N(CC)S(=O)(=O)N4CC)OC2N(CC)S1(=O)=O` (stereo not drawn) the survival was 73%.
For `Cc1ccc(C(=O)CSc2nc3cc(C(=O)NC4CCCC4)ccc3c(=O)n2CC2CCCO2)cc1` (stereo not drawn), the survival was 101%.
Work on `Cc1ccc2oc(C(=O)Nc3c(C(=O)Nc4cccc(Cl)c4)oc4ccccc34)cc(=O)c2c1` yielded a survival of 67%.
`CCOC(=O)c1ccc(N2C(=O)c3[nH]nc(-c4ccc(C)cc4)c3C2c2ccc(O)c(OCC)c2)cc1` (stereo not drawn) showed a survival of 87%.
Work on `CCCCn1c(NCc2ccc(N(C)C)cc2)nc2ccccc21` yielded a survival of 52%.
`CCOc1ccc(NC(=O)c2cc3c(C)nn(-c4ccccc4)c3s2)cc1` showed a survival of 75%.
With `CC1=C(C(=O)N(C)C)C(c2ccccc2Cl)NC(=O)N1` (stereo not drawn) the survival was 76%.
`CCCCOC(=O)c1ccc(NC(=O)Cn2nnc3sc4c(c3c2=O)CCCC4)cc1` gave a survival of 67%.
For `Cc1cc(C)nc(NC(N)=NC(C)c2ccccc2)n1` (stereo not drawn), the survival was 20% (active).
For `COc1ccc(CCNC(=O)c2c(O)nc3ccccn3c2=O)cc1OC`, the survival was 54%.
Molecule `CC(C)=NOC1=NS(=O)(=O)c2ccccc21` has a survival of 92%.
For `C#CCOc1ccc(C2C(C(=O)OC)=C(C)NC3=C2C(=O)c2ccccc23)cc1OCC` (stereo not drawn), the survival was 167%.
Molecule `CC(C)(C)NC(=O)CN1CCC(n2nnc3cc(F)ccc32)CC1` has a survival of 93%.
`N#C/C(=C\c1ccc(-c2ccc(C(=O)O)cc2)o1)c1nc2ccccc2[nH]1` was tested, and the survival was 77%.
Work on `CCOC(=O)c1ccc(NC(=O)CC2Sc3ccc(C(F)(F)F)cc3NC2=O)cc1` (stereo not drawn) yielded a survival of 78%.
For `Cc1ccc(CCNC(=O)Cn2ncc3c([nH]c4ccc(C)cc43)c2=O)cc1`, the survival was 119%.
`Cc1ccc(C(=O)c2cn(Cc3ccc(Cl)cc3)c3nc(C)ccc3c2=O)cc1` gave a survival of 34%.
For `COc1ccc(C(=O)n2nc(-c3ccc(Cl)cc3)nc2NCc2ccco2)cc1`, the survival was 115%.
With `COc1ccc(CNc2ccc3cc(S(=O)(=O)N4CCCCC4)ccc3n2)cc1` the survival was 79%.
For `CCOC(=O)c1ccc(Nc2nc3ccccc3n3c(C)nnc23)cc1`, the survival was 67%.
`Cc1c(C(=O)N(C)C)sc2c1c(=O)n(-c1ccccc1C(F)(F)F)c(=O)n2Cc1cccc(F)c1` gave a survival of 78%.
In the case of `CCOC(=O)c1cc2c(=O)n3ccccc3nc2n(Cc2ccco2)c1=NC(=O)c1ccc(F)cc1`, the survival is reported as 43% (active).
`O=S(=O)(NCc1nc2cccnc2n1Cc1ccccc1Cl)c1ccc(F)c(Cl)c1` gave a survival of 87%.
In the case of `CC(NC(=O)c1ccccc1)c1nc2ccccc2n1Cc1ccc(Cl)cc1` (stereo not drawn), the survival is reported as 83%.
For `O=C(CSc1nnc(-c2ccccc2)c(-c2ccccc2)n1)Nc1ccccc1Cl`, the survival was 75%.
Molecule `CCC(=O)C1=C(c2ccc(OC)c(OC)c2)N(C(=O)CC)n2c(nnc2-c2ccc(C)cc2)S1` has a survival of 68%.
`O=c1[nH]c2nonc2nc1/C=C(\O)c1ccccc1` was tested, and the survival was 15% (active).
With `Cc1nc2sccn2c(=O)c1S(=O)(=O)Nc1cccc(Cl)c1C` the survival was 68%.
With `COc1ccc(Br)cc1CNC(=O)CCC(=O)N1CCSc2ccccc21` the survival was 41% (active).
`O=C(Cc1csc2nc(-c3ccccc3)cn12)NCc1ccc(F)cc1` showed a survival of 90%.
`CCOc1ccccc1N(C)C(=O)c1c2c(nc3ccccc13)C(=O)N(C1CCCCC1)C2` gave a survival of 92%.
`COc1ccc(CCNC(=O)CSCc2nc(-c3cccc(C)c3)oc2C)cc1OC` gave a survival of 66%.
With `Cc1cccc(NC(=O)C2CCCN(c3nc4ccccc4s3)C2)c1C` (stereo not drawn) the survival was 83%.
`COc1ccc(-c2cc(C(=O)OCC(=O)c3cccc(OC)c3)c3cccc(Cl)c3n2)cc1` was tested, and the survival was 74%.
`CCOC(=O)c1cnc2c(ccc3ccccc32)c1Nc1ccc(C(C)=O)cc1` was tested, and the survival was 1% (active).
With `Cc1cc2oc(C(=O)N(Cc3ccc(N(C)C)cc3)Cc3ccco3)c(C)c2cc1Cl` the survival was 84%.
`Cc1ccc(CNC(=O)c2c(-c3ccc(F)cc3F)noc2C)o1` gave a survival of 77%.
With `COc1ccc2nc(NC(=O)c3cc(=O)c4cc(C)c(C)cc4o3)sc2c1` the survival was 58%.
For `COc1ccc(-c2nc3sc(CCNC(=O)c4cc(Cl)ccc4OC)c(C)n3n2)cc1`, the survival was 73%.
In the case of `CCCC(=O)N(c1ccc2oc3c(c2c1)CCCC3)S(=O)(=O)c1cc(C)ccc1C`, the survival is reported as 35% (active).
Molecule `Cc1cccc(-c2noc(CNC(=O)c3ccccc3Br)n2)c1` has a survival of 72%.
For `COC(=O)c1c(NC(=O)COc2ccc(Cl)cc2)sc(C)c1C`, the survival was 67%.
For `Cc1oc(-c2ccccc2F)nc1CSCC(=O)NCc1ccccc1`, the survival was 41% (active).
`CCc1oc(C(=O)O)cc1CN` gave a survival of 97%.
For `Cc1ccc(CNC(=O)CCN2C(=O)COc3ccc(C)cc32)cc1`, the survival was 50% (active).
In the case of `COc1cccc2cc(C(=O)N3CCCCC3)c(=O)oc12`, the survival is reported as 85%.
`CCOc1ccc(S(=O)(=O)NCCc2csc(-c3ccc(Cl)cc3)n2)cc1` was tested, and the survival was 91%.
For `CCCSc1ncnc2c1c(-c1ccccc1)cn2-c1ccccc1OC`, the survival was 2% (active).
For `O=C(Nc1sc2c(c1C(=O)Nc1ccccc1Cl)CCCC2)c1ccccc1F`, the survival was 48% (active).
`COc1ccc(N2CCN(C(=O)c3noc4c3CCCCC4)CC2)cc1` was tested, and the survival was 72%.
In the case of `COc1cccc(Nc2cc(C)nc3ccccc23)c1`, the survival is reported as 109%.
`COC(=O)c1cc(OC)c(OC)c(OC)c1NC(=O)c1cc(=O)n(C)c(=O)n1C` showed a survival of 78%.
With `Cc1cc(Nc2cccc(Cl)c2C)n2nc(Cc3ccccc3)nc2n1` the survival was 49% (active).
For `O=C(Nc1ccccc1)c1ccc2c(O)c(S(=O)(=O)c3ccc(Cl)cc3)c(=O)[nH]c2c1`, the survival was 74%.
`CCOc1ccccc1NS(=O)(=O)c1c(C)nc2sccn2c1=O` was tested, and the survival was 63%.
In the case of `COc1ccc(C(=O)CN2CCC(N3CCCCC3)CC2)cc1`, the survival is reported as 92%.
In the case of `CN(Cc1ccccc1)C(C(=O)NC1CCCCC1)c1ccc(Cl)cc1` (stereo not drawn), the survival is reported as 37% (active).
`Cc1cc(C)n(-c2nc3ccccc3nc2Nc2cccc(C(=O)NCCc3ccccc3)c2)n1` showed a survival of 93%.
